Results taken from PubChem BioAssay AID463173 (ICCB-Longwood Screening Facility, Harvard Medical School, 2010).
The whole screen tested about 52,000 compounds, of which about 4,300 (8.3%) were called active. Cut-off read from the data, not from the text of the source: active = survival mostly below about 52% (no sharp cut-off); inactive = mostly above about 56%. The entries come from a sample that favours actives as a whole.

system: DeltatarO mutant; experiment: growth inhibition of S. aureus wild type versus tarO mutant, primary screen, teichoic acid synthesis inhibitors, RN4220, OD600 (AID 463173); settings: OD600, 18 h, active compounds read low, screened at 18.75 µg/mL (by protocol)

| Structure (SMILES) | survival |
| --- | --- |
| COc1ccccc1NC(=O)Cn1c(=O)n(-c2ccccc2Cl)c(=O)c2sc3ccccc3c21 | 77% (inactive) |
| CN1CCN(C(=S)NCC2CCCO2)CC1 (centres undefined) | 64% (inactive) |
| CC1CCC(NC(=O)c2ccc(CSc3nc4ccncc4n3Cc3ccc(F)cc3)cc2)CC1 (centres undefined) | 59% (inactive) |
| COc1cccc(-c2ccc3c(N)c(C(=O)Nc4cc(C(F)(F)F)ccc4OC)sc3n2)c1 | 89% (inactive) |
| O=S(=O)(NCCS(=O)(=O)N1CCN(c2ccccc2)CC1)c1ccccc1 | 81% (inactive) |
| CCC(C)n1c(SCC(=O)Nc2ccccc2C(=O)OC)nc2ccsc2c1=O (centres undefined) | 17% (active) |
| Cc1ccc(CCNC(=O)c2nn(C)c3c2CSc2ccccc2-3)cc1 | 82% (inactive) |
| CCN(c1ccccc1)S(=O)(=O)c1nnc(NC(=O)COc2ccccc2F)s1 | 31% (active) |
| O=C(COCc1cc(-c2ccc(F)cc2)on1)Nc1cc(Cl)ccc1O | 74% (inactive) |
| Cc1cc(C)c(NC(=O)Cn2c(=O)n(Cc3ccc(C(=O)NCc4ccco4)cc3)c(=O)c3sccc32)c(C)c1 | 173% (inactive) |
| CCCSc1nc2sc3c(c2c(=O)n1-c1cccc(Br)c1)CC(C)(C)OC3 | 61% (inactive) |
| Cc1ccc(NC(=O)CSc2ncnc3c2sc2ccccc23)cc1C | 113% (inactive) |
| CCCNc1nc2c(c(=O)n(C)c(=O)n2C)n1CC(O)COc1ccccc1 (centres undefined) | 62% (inactive) |
| COc1cccc(C(=O)Nc2nc3ccc(S(=O)(=O)N4CCCC4)cc3s2)c1 | 79% (inactive) |
| O=C(Cn1ncn2c(cc3ccccc32)c1=O)NCc1ccc(F)cc1 | 104% (inactive) |
| COC(=O)c1c(NC(=O)c2nc(SCc3ccc(C)cc3)ncc2Cl)sc2c1CCCC2 | 46% (active) |
| O=S(=O)(c1ccc(OC(F)(F)F)cc1)N1CCC(c2nc3ccccc3s2)CC1 | 65% (inactive) |
| Cc1nc2ccccc2c(=O)n1CC(C)C | 64% (inactive) |
| Cc1ccc(OCC(=O)Nc2ccc(S(=O)(=O)Nc3ncccn3)cc2)c(C(C)(C)C)c1 | 47% (active) |
| CCc1ccccc1NC(=O)C(Cc1cccc(OC)c1)c1nn[nH]n1 (centres undefined) | 54% (inactive) |

| Structure (SMILES) | survival |
| --- | --- |
| N#CC1=C(N)c2ccccc2CC12CCCCC2 | 31% (active) |
| COc1ccc(-c2cc(C(F)(F)F)nc(SCCC(=O)Nc3ccc(NC(C)=O)cc3)n2)cc1 | 61% (inactive) |
| CCN(CCCNC(=O)c1cc2c(=O)[nH]c3ccc(C)cc3c2s1)c1ccc(C)cc1 | 68% (inactive) |
| COc1ccc(OCC(=O)Nc2ccc(-c3nc4ncccc4o3)cc2)cc1 | 84% (inactive) |
| Cc1ccc(C)c(CSc2nc3ncccc3[nH]2)c1 | 73% (inactive) |
| COc1ccccc1CNC(=O)c1ccc2nc(CCc3ccccc3)oc2c1 | 83% (inactive) |
| COc1ccc(-n2nc(C(=O)NCCc3ccc(OC)c(OC)c3)c3c4ccccc4n(C)c3c2=O)cc1 | 89% (inactive) |
| O=C(Nc1ccc(S(=O)(=O)N(Cc2ccccc2)c2ccccc2)cc1)c1ccccc1F | 58% (inactive) |
| CCOc1ccccc1NC(=O)Cn1ccn(-c2ccccc2)c(=O)c1=O | 49% (inactive) |
| CCN1CCN(c2c(S(=O)(=O)c3ccc(C)c(C)c3)cnc3cc(OC)c(OC)cc23)CC1 | 75% (inactive) |
| CCN1CCN(C(=O)c2cnn(-c3cccc(Cl)c3)c2C2CCN(C(=O)OC(C)(C)C)CC2)CC1 | 74% (inactive) |
| Cc1cc(C)cc(OCC(=O)N(Cc2ccc(C)o2)C2CCS(=O)(=O)C2)c1 (centres undefined) | 89% (inactive) |
| COc1ccc(N2CCN(C(=O)CS(=O)(=O)c3cccc4nsnc34)CC2)cc1 | 107% (inactive) |
| CNC(=O)COc1ccc(NC(=O)c2ccc(-c3nn(C)c(=O)c4ccccc34)cc2)cc1 | 75% (inactive) |
| CCN(c1ccccc1)S(=O)(=O)c1ccc(NC(=O)c2nc(SC)ncc2Cl)cc1 | 55% (inactive) |
| Cc1ccc(NS(=O)(=O)c2ccc3[nH]c4c(c3c2)CCCCCC4)cc1Cl | 72% (inactive) |
| C=CCc1ccc(OCc2ccc(C(=O)Nc3ccc(NC(C)=O)cc3)o2)c(OC)c1 | 121% (inactive) |
| Cc1nc2ccc(S(=O)(=O)NCC(=O)Nc3ccc(F)cc3F)cc2s1 | 120% (inactive) |
| CCOC(=O)C1CCCN(c2c(C(=O)c3ccc(OCC)cc3)cnc3ccccc23)C1 (centres undefined) | -3% (active) |
| Cc1nn(C(=O)c2ccccc2F)c(C)c1S(=O)(=O)N1CCCCCC1 | 83% (inactive) |

| Structure (SMILES) | survival |
| --- | --- |
| Cc1cc2nc(-c3ccc(Br)cc3)cc(C(F)(F)F)n2n1 | 37% (active) |
| O=C(C1CCC(Cn2c(=O)c3sccc3n(Cc3ccccc3)c2=O)CC1)N1CCCCC1 (centres undefined) | 78% (inactive) |
| Cc1c(NC(=O)c2ccc(Cl)cc2)cc(C(C)C)c(O)c1S(=O)(=O)c1ccc(Cl)cc1 | 75% (inactive) |
| CCOc1ccc(NC(=O)C(CC)n2nc(-c3ccc(C)c(C)c3)ccc2=O)cc1 (centres undefined) | 68% (inactive) |
| Cc1ccc(C)c(N2CCN(CCCNC(=O)c3ccc4nc(N5CCC(C)CC5)sc4c3)CC2)c1 | 4% (active) |
| COC(=O)c1ccc(NS(=O)(=O)c2c(C)nc3sccn3c2=O)cc1 | 72% (active) |
| CCOc1ccc(CCNC(=O)C2Cc3ccccc3N2C(=O)CC)cc1OCC (centres undefined) | 93% (inactive) |
| CN(Cc1ccccc1)S(=O)(=O)c1nnc(NC(=O)c2ccccc2Cl)s1 | 29% (active) |
| O=C(CSc1ccccc1)NCc1ccc2c(c1)CCN2C(=O)c1ccc(F)cc1 | 88% (inactive) |
| COc1ccccc1NC(=O)COc1ccc(-c2nn(C)c(=O)c3ccccc23)cc1 | 37% (active) |
| Cn1c(SCC(=O)Nc2ccccc2F)nc2c([nH]c3ccccc32)c1=O | 115% (inactive) |
| C[C@H](NC(=O)OC(C)(C)C)c1nnc(SCc2ccc(Cl)cc2Cl)o1 | 54% (inactive) |
| COc1ccc(C(=O)Nc2nnc(S(=O)(=O)N(C)c3ccc(Cl)cc3)s2)cc1OC | 83% (inactive) |
| COc1ccc2cc(C#N)c(N3CCCN(C(=O)/C=C/C(=O)O)CC3)nc2c1 | 105% (inactive) |
| Cc1cccc(NC(=O)NC2CC3CCCC(C2)N3CC(C)C)c1 (centres undefined) | 94% (inactive) |
| COc1ccc(-c2nc3ccccc3s2)cc1NC(=O)c1ccccc1OC | 77% (inactive) |
| CCCc1nc2sc3c(N4CCC(C)CC4)ncnc3c2c2c1CCCC2 | 61% (inactive) |
| O=C(CS(=O)(=O)Cc1ccccc1)Nc1ccc2c(c1)OCO2 | 69% (inactive) |
| COc1ccc(OC)c(NC(=O)c2cn(CC(C)C)c(=O)c3cc(OC)c(OC)cc23)c1 | 50% (active) |
